HCV inh: inhibitors of hepatitis C virus infection; 3.4% of 340,000 active; Potency, µM (series often up to 41.8 µM), for inactives: at the top dose activity change, negative = inhibition, hits mostly inhibitors; Huh7.5.1 HCVcc-Cre infection, luciferase reporter, 44 h; active = well fitted inhibition curve with a large enough effect; inconclusive = small, poorly fitted or top-dose-only effect, or another doubt; inactive = no such curve, though single readings can be large or run the other way; also: potency is read from the fitted curve at half-maximal effect
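A cell-based infection assay in which seeded cells (1,000 per well) receive test compound after 4 h, are inoculated with HCVcc-Cre at approximately 0.5 moi, and are incubated 44 h before luminescence detection.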
FMDV inh: blocks foot and mouth disease virus | AID 1159524 | Potency, µM (series often up to 57.9 µM), for the others: at the top dose activity change, negative = inhibition, most hits filed as inhibitors | FMDV antiviral cell-based qHTS | 1.2% of 410,000 active; calls by dose curve; tested in HEK293T cells; also: read-out not given here; potency is read from the fitted curve at half-maximal effect; nearly all actives have a fitted effect of over 45% in size
HCMV inh: blocks human cytomegalovirus replication; 4.5% of 410,000 active; AID 1259415; HFF cells, HCMV-luciferase reporter, 72 h; stronger effect = lower value; activity change, negative = inhibition, % at 57.5 µM; in the data active = activity change below about -60%; inconclusive = no clear call, values can overlap the other calls; inactive = above about -39%
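Compounds were evaluated in HFFs infected with an HCMV luciferase reporter virus (MOI 1 PFU/cell). Luciferase in lysates collected 72 h post infection served as the replication measure.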
Lassa entry inh: inhibitors of Lassa virus binding or cell entry; Lassa virus pseudotype entry inhibition, cell reporter; Potency, µM (doses to about 37.9 µM), inactives show at the highest dose activity change, negative = inhibition, actives largely listed as inhibitors; 1.2% of 300,000 active; calls by dose curve; tested in HEK293 cells; also: potency is read from the fitted curve at half-maximal effect; nearly all actives have a fitted effect of over 50% in size
Marburg entry inh: blocks Marburg virus binding to or entry into cells; Marburg virus pseudotyped entry inhibition, cell reporter; Potency, µM (doses to about 37.8 µM), for inactives: at the top dose activity change, negative = inhibition, most hits filed as inhibitors; 1.8% of 300,000 active; AID 540276; calls by dose curve; tested in HEK293 cells; also: potency is read from the fitted curve at half-maximal effect
Active calls of the source: *; ? = inconclusive; nt = not tested or not shown; + = active, no number; [ ] = remark or other dose. Compounds with a hit are over-represented: about 7.9% of the library has one in this group of screens. % is scaled to controls: 0 for no effect and ±100 for the full control effect.

SMILES	HCV inh	FMDV inh	HCMV inh	Lassa entry inh	Marburg entry inh
Cc1cccc2cc(CN(Cc3cccs3)C3(c4nnnn4C4CCCC4)CCCC3)c(=O)[nH]c12	15%	-22%	-70*	?	-2%
Cc1cc(Br)c(OCc2ccc(C(=O)N/N=C/c3ccc[nH]3)cc2)c(Br)c1	-4%	?	+	nt	nt
O=C(Nc1ccc(F)cc1F)c1cc(-c2ccc(Cl)cc2)on1	nt	38%	0	24%[46.1 µM]	2%[46.1 µM]
C1=NCCc2c1[nH]c1ccccc21	6%	-2%	-95*	5µM*	?
COc1ccccc1N(CC(=O)NCc1ccccn1)S(C)(=O)=O	1%	nt	-66*	3%	-1%
CC1CCCCN1C(=O)C1CCN(c2nc(-c3ccccc3)nc3c2CCC3)CC1 (stereo unspecified)	4µM*	?	?	nt	nt
CC(C)Cn1nc(NS(=O)(=O)c2ccccc2)c2cc3ccccc3nc21	1%	41%	8	4%	6%
CCOc1ccccc1C(=O)N1CCc2cc(OC)c(OC)cc2C1COc1ccc(OC)cc1 (stereo unspecified)	nt	-29%	23	-19%[46.1 µM]	nt
C[N+](C)(C)CC1CCCC(C[N+](C)(C)C)C1=O (stereo unspecified)	2.2µM*	?	-28	?	10µM*
CC(C)(C)c1ccc(C2CC2C(=O)N/N=C\c2ccc[nH]2)cc1 (stereo unspecified)	0.56µM*	-19%	-100*	?	?
CN1CCCN(Cc2ccc(Cl)cc2Cl)CC1	?	nt	-32	?	-44%
CCOC(=O)Oc1ccc2oc(C)c(C(=O)OCCOC)c2c1	-6%	0%	6	?	15%
CCN(CC)CCC(=O)Nc1cccc2c1C(=O)c1ccccc1C2=O	?	5%	-99*	12%	?
O=C(Nc1ccc(-c2nc3ccccc3s2)cc1)c1cc(-n2cnnc2)ccc1Cl	4µM*	nt	-82*	?	?
Cc1cnc(C(=O)Nc2c(-c3ccccc3)[nH][nH]c2=O)cn1	nt	-5%	-10	nt	nt
CCOC(=O)c1cnc(N)nc1-c1ccccc1	18%	-25%	-10	13%	-4%
COC(=O)c1ccccc1-c1cc(C)cc2c1OC(CNC(=O)C1CCCO1)C2 (stereo unspecified)	nt	-2%	nt	nt	nt
Cc1ccc(-n2ncc3c(=O)n(-c4ccc(C)c(C)c4)c(C)nc32)cc1	-5%	?	?	1%	?
O=C(CC[C@H]1O[C@@H](n2cnc3c(NC(=O)c4ccccc4)ncnc32)[C@H](O)[C@@H]1O)NCc1cccc2ccccc12	nt	-16%	-64*	nt	nt
COc1ccc(-n2ncc3c(=O)n(CC(=O)Nc4ccc5c(c4)OCCO5)cnc32)cc1	-29%	4%	-60*	?	?
COCCNC(=O)c1cc2c(c(-c3cccc(-c4cc5ccccc5o4)c3)n1)[C@@H](CCO)N(S(=O)C(C)(C)C)C2 (stereo partly specified)	nt	7%	23	nt	nt
Cc1cc(Cl)c(S(=O)(=O)Nc2ccon2)cc1OCC(=O)NC1CCCCC1	1%	0%	14	1%	?
Cc1ccc(NC(=O)NC(=O)CN2CCN(c3ccc(O)cc3)CC2)c(C)c1	?	-5%	-81*	-26%[46.1 µM]	-1%[46.1 µM]
COc1ccccc1CCC(=O)N1CCOc2c(cc(-c3cnc4ccccc4c3)cc2OC)C1	nt	-9%	nt	nt	nt
O=C(c1ccc(F)cc1)N1CCN2C(=O)c3ccccc3C12c1ccc(Cl)cc1 (stereo unspecified)	-4%	-12%	-64*	1%[46.1 µM]	?
SMILES	HCV inh	FMDV inh	HCMV inh	Lassa entry inh	Marburg entry inh
CCc1cccc(NC(=O)CSc2nnc(-c3cc4occc4n3C)n2-c2ccccc2C)c1	nt	4%	0	-26%[46.1 µM]	nt
COc1ccc(C(=O)O/N=C(\N)c2ccccn2)cc1	4%	2µM*	?	?	?
Cc1ccc(S(=O)(=O)NCCc2nnc3ccc(SCC(=O)Nc4nc(C)cs4)nn23)cc1	-5%	-11%	-37	0%	-10%
O=C(CSc1nc2ccc([N+](=O)[O-])cc2[nH]1)NC1CCCCCC1	14µM*	5.6µM*	13	-24%	?
O=C(Nc1cccc(-c2cccc(Cl)c2)c1)C1CCN(CC2CCOC2)CC1 (stereo unspecified)	10µM*	28%	?	nt	nt
Cc1nn(S(=O)(=O)c2ccc(Cl)cc2)c(C)c1Sc1ccc([N+](=O)[O-])cc1	?	?	-78*	?	?
O=C(C=Cc1cccs1)c1cccs1	-20%	33%	?	8%[46.1 µM]	-6%[46.1 µM]
Cc1ccc(S(=O)(=O)c2c(C)nn(C(C)(C)C)c2OC(=O)c2cccs2)cc1	?	?	-25	13µM*	?
CC(=O)Nc1ccc(/C=N/NC(=O)c2cc3ccccc3nc2C)cc1	16%	-6%	-72*	?	7%
COc1cccc(CNC(=O)c2ccc3nc(CCc4ccccc4)oc3c2)c1OC	nt	1%	44	-12%[46.1 µM]	nt
O=C(NC1CC1)c1ccc(-c2cnc3cccnn23)cc1	nt	33%	-1	nt	nt
Cc1nn(-c2ccc(F)cc2)c(-n2cccc2)c1C(=O)N1CCN(c2ccc(F)cc2)CC1	nt	?	-10	9%[46.1 µM]	nt
Oc1ccccc1Nc1nc(-c2ccccc2)c2cc(Cl)ccc2n1	nt	22%	-27	1%[46.1 µM]	4%[46.1 µM]
Cc1ccc(S(=O)(=O)NC(CC(C)C)C(=O)NCC(C)(C)N2CCOCC2)cc1 (stereo unspecified)	24%	13%	-3	1%	?
Cc1nc(-c2ccc(NC(=O)C3CC3)cc2)cs1	2%	46%	-4	-7%[46.1 µM]	?
Cc1ccc(Nc2sc(C(=O)c3ccc(F)cc3)c(N)c2S(=O)(=O)c2ccc(C)cc2)cc1	nt	-8%	-8	1.1µM*	nt
COc1cc2cc(C(c3nnnn3C3CCCC3)N3CCCCC3)c(=O)[nH]c2cc1OC (stereo unspecified)	-4%	13%	13	?	-9%
COCCN(CC(=O)Nc1cccc(C)c1C)C(=O)Cc1sc(C)nc1-c1ccc(F)cc1	?	-20%	-1	-28%	?
O=P(Cc1cc(Br)cc(Br)c1OCCO)(c1ccccc1)c1ccccc1	-5%	0%	-5	?	?
COc1cc(C(=O)N2CCC(c3nc4ccccc4o3)CC2)cc(OC)c1OC	nt	-21%	57	-9%[46.1 µM]	-23%[46.1 µM]
Cn1cc([N+](=O)[O-])c(C(=O)Nc2ccn(Cc3c(F)c(F)cc(F)c3F)n2)n1	?	-19%	-92*	-20%	4%
COc1ccc(-c2cc3nc(-c4ccccc4)cc(N4CCN(C(C)=O)CC4)n3n2)cc1	nt	?	-37	nt	nt
COc1ccc(OCc2nnc(SCC(=O)N3CCCc4ccccc43)n2-c2ccc(C)cc2)cc1	10µM*	-15%	-9	?	?
COc1ccc(CCC(=O)NCc2ccc3c(c2)CCN3C(=O)c2cccc(C)c2)cc1	nt	?	-72*	-8%[46.1 µM]	nt
COc1ccc(S(=O)(=O)Nc2ccccc2OC)cc1NC(=O)CC1CC2CCC1C2 (stereo unspecified)	6.3µM*	-10%	?	?	?
Cc1cc(C)nc(N2CCCC(C(=O)Nc3ccc4nc(C)c(C)nc4c3)C2)n1 (stereo unspecified)	5.6µM*	-24%	15	4%	?
Cc1cc(C)c2c(-n3cccc3)c(C(=O)NCCc3ccccc3)sc2n1	nt	-18%	?	17%[46.1 µM]	1%[46.1 µM]
COc1ccc(-c2nc(CN3CCC(c4ccccc4)CC3)c(C)o2)cc1OC	?	-15%	-65*	-2%[46.1 µM]	?

Assay outcomes (PubChem)
